# Experimental data as given in PubChem BioAssay (EPA / NIEHS).
# Calls of active or inactive are those of the source. How the source made its calls: active means hit-call score of the fitted dose curve at least 0.9, where 1 is the maximum; inactive means score below 0.9.
# Read-out: Interleukin-8 (IL8), CXCL8 (gene 3576)
# Assay: BSK_hDFCGF_IL8: BioMAP Diversity Plus: hDFCGF Assay for Interleukin-8 (IL8) Biomarker Activity (AID 2283058)
# Conditions: primary human foreskin fibroblasts; actives raise or lower the signal
# Experimental: BSK_hDFCGF is a cell-based, multiplexed-readout assay that uses foreskin fibroblast, a human skin primary cell, with measurements taken at 24 hours after chemical dosing in a 96-well plate.BSK_hDFCGF_IL8 is an assay component measured in the BSK_hDFCGF assay. It measures IL-8 antibody related to regulation of gene expression using ELISA technology.Data from the assay component BSK_hDFCGF_IL8 was analyzed into 1 assay endpoint. This assay endpoint, BSK_hDFCGF_IL8, was analyzed with bidirectional fitting relative to DMSO as the negative control and baseline of activity. Using a type of binding reporter, gain or loss-of-signal activity can be used to understand changes in the signaling as they relate to the gene CXCL8. Furthermore, this assay endpoint can be referred to as a primary readout, because this assay has produced multiple assay endpoints where this one serves a signaling function. To generalize the intended target to other relatable targets, this assay endpoint is annotated to the cytokine intended target family, where the subfamily is interleukins.
# The levels of cell surface (or secreted, indicated by the prefix "s") biomarker endpoints were measured by ELISA. Overt cytotoxicity to cells in confluent adherent cultures (all systems other than the BT system) was assessed by measuring total protein levels using sulforhodamine B (SRB) staining in parallel cultures at the time of biomarker measurements, indicated as SRB endpoints. For proliferation assays for adherent cell types, individual cell types are cultured at sub-confluence and relative cell numbers quantified by SRB staining at time points optimized for each system (48 h: 3C and CASM3C systems; 72 h: BT and HDF3CGF systems; 96 h: SAg system). SRB was performed by staining cells with 0.1% SRB after fixation with 10% TCA and reading wells at 560 nm.Viability and proliferation of PBMC (T cells) was quantified by Alamar Blue reduction for the SAg and BT systems. For PBMC viability (referred to as PBMC Cytotoxicity within the assay endpoint names), cells were plated (75,000/well in a 96-well plate) and then chemical samples added for 1 h before addition of activators, SEB and TSST-1 (20 ng/mL final concentration each). Cells were incubated for 90 h. Then, Alamar Blue (20 uL/well) (Invitrogen, Cat DAL1100) was added for 6 h, and the plates were read with a fluorescence microplate reader at 546/580 nm (excitation/emission). For PBMC proliferation, cells were plated and activated as above but incubated for only 16 h prior to addition of Alamar Blue. Plates were read after 6 h.
SMILES,outcome,AC50
COc1cc(OC)nc(NC(=O)NS(=O)(=O)c2ncccc2OCC(F)(F)F)n1,inactive,–
Cc1nc(N(C)C)nc(OC(=O)N(C)C)c1C,inactive,–
CCCCC(C#N)(Cn1cncn1)c1ccc(Cl)cc1 (stereo not given),inactive,–
COCC(C)N(C(=O)CCl)c1c(C)csc1C (stereo not given),inactive,–
COCc1cnc(C2=NC(C)(C(C)C)C(=O)N2)c(C(=O)O)c1 (stereo not given),inactive,–
O=C(Nc1ccccc1-c1ccc(Cl)cc1)c1cccnc1Cl,inactive,–
CC(C)=CC1C(C(=O)OCc2coc(Cc3ccccc3)c2)C1(C)C (stereo not given),inactive,–
COP(=S)(OC)Oc1ccc([N+](=O)[O-])c(C)c1,inactive,–
OC(c1ccc(Cl)cc1)(c1ccc(Cl)cc1)C(Cl)(Cl)Cl,–,11 µM (active)
CN=C=S,inactive,–
COC(=O)NC(=S)Nc1ccccc1NC(=S)NC(=O)OC,inactive,–
CCNP(=S)(OC)O/C(C)=C/C(=O)OC(C)C (stereo not given),inactive,–
O=C1C2CC=CCC2C(=O)N1SC(Cl)(Cl)Cl (stereo not given),–,12.1 µM (active)
CCOc1nc(F)cc2nc(S(=O)(=O)Nc3c(Cl)cccc3Cl)nn12,inactive,–
COC(=O)N(C(=O)N1CO[C@@]2(C(=O)OC)Cc3cc(Cl)ccc3C2=N1)c1ccc(OC(F)(F)F)cc1,inactive,–
CS(=O)(=O)c1cc(C(F)(F)F)ccc1C(=O)c1cnoc1C1CC1,inactive,–
CC1(C)C(C(=O)OC(C#N)c2cccc(Oc3ccccc3)c2)C1(C)C (stereo not given),inactive,–
Nc1cnn(-c2ccccc2)c(=O)c1Cl,inactive,–
COCC(=O)N(c1c(C)cccc1C)C(C)C(=O)OC (stereo not given),inactive,–
COC(=O)c1c(C(F)F)nc(C(F)(F)F)c(C2=NCCS2)c1CC(C)C,inactive,–

SMILES,outcome,AC50
CC(C)C1(C)N=C(c2ncccc2C(=O)O)NC1=O (stereo not given),inactive,–
CCOc1nc(C(Cl)(Cl)Cl)ns1,inactive,–
CC1(C)CCC(=Cc2ccc(Cl)cc2)C1(O)Cn1cncn1 (stereo not given),inactive,–
COP(=S)(OC)SCn1nnc2ccccc2c1=O,inactive,–
CNC(=O)N(C)c1nnc(C(C)(C)C)s1,inactive,–
CC(C)Nc1nc(Cl)nc(NC(C)C)n1,inactive,–
CCOc1cc(C(C)(C)C)ccc1C1COC(c2c(F)cccc2F)=N1 (stereo not given),–,20.4 µM (active)
Clc1nc(Cl)nc(Nc2ccccc2Cl)n1,inactive,–
N#Cc1c[nH]cc1-c1cccc2c1OC(F)(F)O2,inactive,–
Cn1c(-c2ccccc2)cc(-c2ccccc2)[n+]1C,inactive,–
O=c1n(Cl)c(=O)n(Cl)c(=O)n1Cl,inactive,–
CCOC(=O)C(C)OC(=O)c1cc(Oc2ccc(C(F)(F)F)cc2Cl)ccc1[N+](=O)[O-] (stereo not given),inactive,–
CC1(C)CON(Cc2ccccc2Cl)C1=O,inactive,–
COc1ccc(-c2ccccc2)cc1NNC(=O)OC(C)C,inactive,–
CC(C)(C)C(=O)C(Oc1ccc(Cl)cc1)n1cncn1 (stereo not given),inactive,–
Cc1cc(C)nc(Nc2ccccc2)n1,inactive,–
CCC(C)n1c(=O)[nH]c(C)c(Br)c1=O (stereo not given),inactive,–
CC(C)Oc1cccc(NC(=O)c2ccccc2C(F)(F)F)c1,inactive,–
N#Cc1c(Cl)cccc1Cl,inactive,–
CCCC(=NOCC)C1=C(O)CC(CC(C)SCC)CC1=O (stereo not given),inactive,–
